Consider 28 compounds from PubChem BioAssay (NCATS).

Values joined by “and” are separate entries in the source; they are usually repeats but may differ in a detail not shown here. Equal entries are not always repeated. Inconclusive results are not listed. Where a call stands in place of a potency, no number is given. Some structures have more than one record in an assay (separate samples or runs), and their calls can disagree. Active and inactive are the calls of the source. The call rests on the fitted dose curve; in most records, active means well fitted inhibition curve with a large enough effect; inconclusive means small, poorly fitted or top-dose-only effect; inactive means flat fitted curve, though single readings scatter.
Potency means the concentration at half of the fitted maximal effect.

This assay in a line: Primary qHTS for inhibitors of nuclear receptor binding SET domain protein 2 (NSD2) in an isogenic RCH-ACV NSD2 p.E1099K mutant (9B) (AID 1645876). Further: nearly all actives have a fitted effect of over 70% in size. Particulars: RCH-ACV (leukaemia line) NSD2 E1099K (9B) viability, CellTiter-Glo, 72 h; series mostly up to 44.9 µM; activity change, negative = viability loss: at the top concentration.
As for `Oc1c(Cl)cc(Cl)c2cccnc12`, the Potency is 3.76 µM (active).
Turning to `Cc1ncc([N+](=O)[O-])n1CCO`, the “activity change, negative = viability loss” value was -11.5% (inactive).
On to `S=P(N1CC1)(N1CC1)N1CC1`, for which the outcome was inactive.
Regarding `CO[C@@H]1[C@@H](OC(N)=O)[C@@H](O)[C@H](Oc2ccc3c(O)c(NC(=O)c4ccc(O)c(CC=C(C)C)c4)c(=O)oc3c2C)OC1(C)C`, the Potency result is “inactive”.
Regarding `COc1c(N2CCNC(C)C2)c(F)cc2c(=O)c(C(=O)O)cn(C3CC3)c12` (stereo not drawn), the Potency entry is “inactive”.
On the same count and under the same terms, the figure for `CCOc1cc(N)c(Cl)cc1C(=O)NCC1CN(Cc2ccc(F)cc2)CCO1` (stereo not drawn) is 21.1 µM (active).
Same read-out and setting: the value for `CCn1cc(C(=O)O)c(=O)c2cc(F)c(N3CCNCC3)cc21` was “inactive”.
On to `CN1CCN(c2c(F)cc3c(=O)c(C(=O)O)cn(CCF)c3c2F)CC1`, for which the “activity change, negative = viability loss” value was 7.18% (inactive).
In the case of `CC(=O)[C@H]1CC[C@H]2[C@@H]3CC=C4C[C@@H](O)CC[C@]4(C)[C@H]3CC[C@]12C`, the Potency result is “inactive”.
Regarding `COc1ncnc(NS(=O)(=O)c2ccc(N)cc2)c1OC`, the Potency entry was “inactive”.
The same measure, in the same setting: the value for `CC(C)(Sc1cc(C(C)(C)C)c(O)c(C(C)(C)C)c1)Sc1cc(C(C)(C)C)c(O)c(C(C)(C)C)c1` was “inactive”.
Consider `O=c1cc(O)c(Cl)c[nH]1`, for which the “activity change, negative = viability loss” value is -9.43% (inactive).
In the case of `COc1cccc(N(C)C(=S)Oc2ccc3c(c2)CCCC3)n1`, the “activity change, negative = viability loss” value is -18.6% (inactive).
For `Cc1nnc(NS(=O)(=O)c2ccc(N)cc2)s1`, the Potency result is “inactive”.
With `Nc1ccc(S(=O)(=O)Nc2ccccn2)cc1`, the “activity change, negative = viability loss” value was 1.16% (inactive).
With `NNC(=O)c1ccncc1`, the Potency entry is “inactive”.
`CCOC(=O)c1ccc(C#Cc2ccc3c(c2)C(C)(C)CCS3)nc1`: the “activity change, negative = viability loss” value was -7.55% (inactive).
In the case of `CNC1CCCN(c2c(F)cc3c(=O)c(C(=O)O)cn(C4CC4)c3c2OC)C1` (stereo not drawn), the Potency result is “inactive”.
Consider `CCN[C@H]1C[C@H](C)S(=O)(=O)c2sc(S(N)(=O)=O)cc21`, for which the Potency result is “inactive”.
As for `CCn1cc(C(=O)O)c(=O)c2cc(F)c(N3CCNCC3)nc21`, the “activity change, negative = viability loss” value was -0.713% (inactive).
Consider `O=C(O)CSCC(=O)NC1CCSC1=O` (stereo not drawn), for which the Potency result was “inactive”.
The same measure, in the same setting: the entry for `CNNCc1ccc(C(=O)NC(C)C)cc1` is “inactive”; for `CCCOc1ccc(C(=O)OCCN(CC)CC)cc1N` it is “inactive”; for `COc1cc2c(Nc3ccc(Br)cc3F)ncnc2cc1OCC1CCN(C)CC1` it is “inactive and 3.65 µM (active) and 13.2 µM (active)”.
Turning to `COc1cc([C@@H]2c3cc4c(cc3[C@H](O)[C@H]3COC(=O)[C@H]23)OCO4)cc(OC)c1OC`, the Potency is 7.5 nM (active) and 37.2 nM (active).
As to `COc1ccccc1OCC(O)COC(N)=O` (stereo not drawn), the call was inactive.
For `O=NN(CCCl)C(=O)NC1CCCCC1`, the Potency entry is “inactive”.
Turning to `COc1cc(NCc2ccc3nc(N)nc(N)c3c2C)cc(OC)c1OC`, the Potency is 13.3 nM (active) and 1.05 µM (active).
